Assay results reported in the supplement of paper PMC10338343.
± gives the standard deviation.

Test system: MILI (PIWIL2) piRISC loaded with L1MC piRNA (26 nt)
Assay: pre-steady-state target cleavage rate (min^-1); guide: L1MC piRNA 5'p-UAACUAAAUACUAUGCAAGCUGUAGG; MIWI and MILI are mouse PIWI proteins and EfPiwi is from a freshwater sponge; tags in brackets are library labels; higher = faster piRNA-guided slicing of the target
How it was run: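 For Cleave-'n-Seq, a transcribed, DNA-blocked target RNA library […] met 1 nM active affinity-purified piRISC with one synthetic guide at 33 °C for 0–8 or 0–960 min in HEPES–potassium acetate buffer, with or without 500 nM GTSF1 partner protein. Uncleaved targets were sequenced and normalised to depth and weakly complementary targets, with three trials pooled and k3 capped at 0.0001 min^-1. A burst-and-steady-state fit supplied the pre-steady-state cleavage rate.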

[1] = auxiliary factor: 500 nM mouse GTSF1
[2] = auxiliary factor: none (no GTSF1)
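Further: 1 nM active piRISC with 0.1 nM target library at 33 °C single turnover.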

Sequence | pre-steady-state target cleavage rate [1] | pre-steady-state target cleavage rate [2]
UCCUGGAUGAGCUUGCAUAGUAUUGUAGUUA | 0.0782 ± 0.024 | 0.00469 ± 0.003
UCCUGGAUCAGCUUGCUAUGUAUUUAGUUA | 0.0176 ± 0.0068 | 0.00553 ± 0.0022
UCCUGGAUGUCGAACGAGAGUAUUUAGUUA | < 0.0001 | < 0.0001
UCCUGGAACACGAUGCAUAGUAUUUAGUAA | 0.0953 ± 0.013 | 0.00313 ± 0.0029
UCCUGGAACAGCUUGCAUAGUAUUAUAGUUA | 0.149 ± 0.024 | 0.00335 ± 0.0027
UCCUGGAUGUCCUUGCAUAGUAAAUAGUUA | 0.034 ± 0.0081 | 0.00497 ± 0.0022
UCCUGCUACAGCUUGCAUUGUAUAUAGUUA | 0.194 ± 0.028 | 0.00483 ± 0.0018
UCCUGCUACAGCUUGCUUAGUAUUUAGUUA | 0.248 ± 0.013 | 0.00684 ± 0.0021
UCCUCCUACAGCAUGCAUAGUAUUUACUUA | 0.16 ± 0.022 | 0.00307 ± 0.0026
UCCUGGUACAGCUUGCAUAGUUUUUAGUUA | 0.0505 ± 0.013 | 0.00579 ± 0.0038
UCCUGGAUGUCCAUGCAUAGUUUUUAGUUA | 0.0166 ± 0.0043 | 0.00362 ± 0.0023
UCCUGGAUCAGCUUGAUAGUAUUUAGUUA | 0.0575 ± 0.0091 | 0.00451 ± 0.002
UCCUGGAUGUGCAUGCAUACUAUUUAGUUA | 0.0253 ± 0.0066 | 0.00586 ± 0.0023
UCCUGGAACUGCUUGCAUAGUAUUAAGUUA | 0.173 ± 0.022 | 0.00346 ± 0.0024
UCCUGGAUGUCCUUGCAAAGUAUUUAGUUA | 0.0392 ± 0.0098 | 0.00687 ± 0.002
UCCUCCUACAGCUUGUCAUAGUAUUUAGUUA | 0.258 ± 0.015 | 0.00407 ± 0.0019
UCCUGGAUGUCGUUGCAUACUAUUUAGUUA | 0.0161 ± 0.0052 | 0.00383 ± 0.002
UCCUGGAUGUGCUUGGUAAGUAUUUAGUUA | 0.00666 ± 0.0036 | 0.00551 ± 0.0023
UCCUGGUACAGCUUGCAUAGUAUUAGUUA | 0.327 ± 0.053 | 0.00515 ± 0.003
UCCUGGAUGUCCUUGCAUAGUCAUUUAGUUA | 0.00722 ± 0.0051 | 0.00338 ± 0.003
UCCUCCUUCAGCUUGCAUAGUAUAUAGUUA | 0.216 ± 0.022 | 0.00364 ± 0.0025
UCCUGGAUGUCGUUGCUUAGUAUUUAGUUA | 0.0857 ± 0.011 | 0.00861 ± 0.002
UCCUGGUACUGCUUGCAUAGUAUUUUGUUA | 0.0539 ± 0.019 | 0.00457 ± 0.0034
UCCUGGUACAGCUUGCAUAGUAUAUAGUUA | 0.274 ± 0.041 | 0.00795 ± 0.0034
UCCUGGUUCACCUUGCAUAGUAUUUAGUUA | 0.128 ± 0.022 | 0.00513 ± 0.0027
UCCUGGAUCAGCUUGCAUAGUUUAUAGUUA | 0.0204 ± 0.008 | 0.00545 ± 0.0025
UCCUGGAACAGCUUGCUUAGUUUUUAGUUA | 0.0579 ± 0.012 | 0.00375 ± 0.0024

Sequence | pre-steady-state target cleavage rate [1] | pre-steady-state target cleavage rate [2]
UCCUGGAUGAGCUUGCUUAGUUUUUAGUUA | 0.0134 ± 0.0052 | 0.00418 ± 0.0026
UCCUGGAUCAGCAUGCAUUGUAUUUAGUUA | 0.15 ± 0.014 | 0.00792 ± 0.0027
UCCUGGUACAGCUUGCAUAGAAAUUAGUUA | 0.0374 ± 0.011 | 0.00311 ± 0.0031
UCCUGGUACAGCUUGCAAUCUAUUUAGUUA | 0.0377 ± 0.013 | 0.00455 ± 0.0036
UCCUGGAUGUGCAUGCAUAGUAUUAAGUUA | 0.122 ± 0.017 | 0.00463 ± 0.0027
UCCUGGAUCAGCUUGCUAAGUAUUUAGUUA | 0.0871 ± 0.012 | 0.0065 ± 0.0021
UCCUGGUACAGCUUGCAUAGAUAUUUAGUUA | 0.0243 ± 0.011 | 0.00568 ± 0.0026
UCCUGGAUGUCGAUGCAUAGUAUCUUAGUUA | 0.0692 ± 0.013 | 0.00487 ± 0.0024
UCCUGCUACUAGCUUGCAUAGUAUUUAGUUA | 0.176 ± 0.022 | 0.0074 ± 0.0023
UCCUGGAACAGCUUGCUAGUAUUUAGUUA | 0.0161 ± 0.0069 | 0.00397 ± 0.0027
UCCUGGAACAGCAACCAUAGUAUUUAGUUA | 0.152 ± 0.018 | 0.00431 ± 0.0018
UCCUGGAACUCGUUGCAUAGUAUUUAGUAA | 0.165 ± 0.021 | 0.00378 ± 0.002
UCCUGGAUCAGCAUGCAUAGUAUUUUGUUA | 0.16 ± 0.021 | 0.00405 ± 0.0024
UCCUGGAUGUGCUUGCAUAGUAUUUUAGUUA | 0.101 ± 0.018 | 0.0102 ± 0.0031
UCCUCCUACAGCUUGCAUAGUAUUUAGUUC [g2:g26:cont:t1C] | 0.283 ± 0.016 | 0.0143 ± 0.0047
UCCUGGAUGUCGUUGCAUAGUAUUUAGUAUA | 0.127 ± 0.03 | 0.00811 ± 0.0035
UCCUCCUACAGCUUCGUUAGUAUUUAGUUA | 0.221 ± 0.013 | 0.00396 ± 0.0017
UCCUGGAUCAGCUUGCAAAGUAUAUAGUUA | 0.104 ± 0.012 | 0.00771 ± 0.0027
UCCUGCUACAGGUUGCAUAGUAUUUAGUAA | 0.223 ± 0.024 | 0.0054 ± 0.0028
UCCUGGAUGUCGUUGCAUAGUAUUUAGUA | 0.148 ± 0.022 | 0.00424 ± 0.0026
UCCUGGAUGUCCUUGCAUAGUAUAUAGUUA | 0.149 ± 0.026 | 0.00505 ± 0.0026
UCCUGGAUGUCGUUGGAUACUAUUUAGUUA | < 0.0001 | < 0.0001
UCCUGGUACAGCUUGCAUAGUAUUUAGGUUA | 0.163 ± 0.044 | 0.00633 ± 0.0032
UCCUGGAUGAGCUUGCUUAGUAUUUACUUA | 0.124 ± 0.031 | 0.00394 ± 0.0031
UCCUGGAUGUCGUUGCAUGGUAUUUAGUUA | 0.0354 ± 0.01 | 0.00854 ± 0.0034
UCCUGGAUGUGCUUGGAUAGUAUUUAGUUA | 0.115 ± 0.013 | 0.00702 ± 0.0024
UCCUGGAAUCAGCUUGCAUAGUAUUUAGUUA | 0.278 ± 0.021 | 0.016 ± 0.0034
